Rows were chosen to be rich in hits. Some 9.2% of all compounds tested hit in one or more screens of this group.
ELG1 genotox: genotoxicity induction in ELG1-luciferase HEK293T cells; HEK293T ELG1-luciferase reporter, luminescence, 16 h; Potency, µM (top dose mostly 46 µM), without a hit: at the top dose activity change, positive = activation, usual class: activators; 330,000 tested, 1.3% active; further: % of control where 0% means no effect; nearly all actives have a fitted effect of over 60% in size
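Reporter readout depends on ELG1 protein level, which increases with genetic stress. After 16 hr compound exposure at 37 °C, luciferase activity was quantified using ONE-Glo.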
NPC1 prom act: activates the NPC1 promoter; Potency, µM (titrated, usually from 9.22 µM), for inactives: at the top dose activation, most hits filed as activators; 320,000 tested, 2.4% active; Huh7 NPC1 promoter luciferase reporter, 24 h; AID 485313; further: % of control where 0% means no effect; nearly all actives have a fitted effect of over 60% in size
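Luminescence from an NPC1 promoter-driven luciferase reporter in stably transfected Huh7 cells was measured after 24 h compound treatment at 37 °C, followed by 10 min ambient incubation with luciferase detection reagent.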
Rab9 prom act: activators of Rab9 promoter; Huh7 Rab9 promoter-luciferase reporter, luminescence, 24 h; Potency, µM (top dose mostly 9.22 µM), for inactives: at the top dose activation, negative = inhibition, most hits filed as activators; 320,000 tested, 2.8% active; further: % of control where 0% means no effect; nearly all actives have a fitted effect of over 60% in size
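Quantitative HTS format; Huh7 Rab9-luciferase reporter cells (1500/well) receive compound 2 h post-plating, incubate 24 h at 37 °C, then get luciferase reagent for 10 min before luminescence reading.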
FLuc modulator: inhibits or activates purified firefly luciferase, miR-21 counter-screen; P08659; purified FLuc, Km substrates, luminescence inhibition; Potency, µM (highest dose often 57.5 µM), inactives show top-dose activity change, negative = inhibition, most hits filed as inhibitors; 360,000 tested, 6.9% active; AID 588342;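 further: plate controls were vehicle for no effect and reference inhibitor for full effect; nearly all actives have a fitted effect of over 55% in size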
Target sequence (P08659 whole entry, looked up): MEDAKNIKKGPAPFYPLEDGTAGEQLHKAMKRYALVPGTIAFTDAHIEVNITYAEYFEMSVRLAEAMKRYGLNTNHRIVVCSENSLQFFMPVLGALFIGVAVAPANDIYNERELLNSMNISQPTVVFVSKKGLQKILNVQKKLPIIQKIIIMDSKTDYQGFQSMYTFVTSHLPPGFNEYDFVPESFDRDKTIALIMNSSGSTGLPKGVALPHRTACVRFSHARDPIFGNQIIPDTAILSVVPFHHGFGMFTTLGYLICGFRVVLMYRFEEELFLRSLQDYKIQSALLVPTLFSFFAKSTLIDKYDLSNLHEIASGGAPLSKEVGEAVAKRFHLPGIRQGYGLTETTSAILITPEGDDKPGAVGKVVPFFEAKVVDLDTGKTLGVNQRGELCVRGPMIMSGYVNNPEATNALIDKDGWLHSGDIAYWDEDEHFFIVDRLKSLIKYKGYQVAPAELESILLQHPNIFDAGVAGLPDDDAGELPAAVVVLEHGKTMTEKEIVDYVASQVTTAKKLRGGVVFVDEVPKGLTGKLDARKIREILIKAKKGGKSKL
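Biochemical qHTS of compounds, final roughly 60 µM downward over six points, against 10 nM purified firefly luciferase using Km concentrations of substrates (10 uM D-luciferin, 10 uM ATP) in Tris acetate pH 7.5 buffer; luminescence output.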
SMN2 splice enh: enhancers of SMN2 splice variant expression. Potency, µM (highest dose often 46.1 µM), for the others: at the highest dose activity change, positive = activation, most hits filed as activators. 210,000 tested, 2.8% active. HEK293 SMN2-luciferase splicing reporter, luminescence, 30-36 h; further: % of control where 0% means no effect; nearly all actives have a fitted effect of over 55% in size
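HEK293 cells carry an SMN2 minigene-luciferase reporter in which exon 7 inclusion puts luciferase in frame. Cells were seeded at 2000 cells/well, attached for 10-12 hours, then exposed to compounds for 30-36 hours at 37C before ONE-Glo luminescence.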
ELG1 DNA repair: inhibitors of ELG1-dependent DNA repair in HEK293T cells | Potency, µM (series often up to 46.1 µM), without a hit: at the top dose activity change, negative = inhibition, usual class: inhibitors | HEK293T ELG1-luciferase reporter, luminescence, 16 h; DNA damage induced by 5-fluorouridine | 330,000 tested, 2.3% active; further: on the % scale 0 is the no-effect control and ±100 the full control effect; nearly all actives have a fitted effect of over 55% in size
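Luminescence from the luciferase reporter, measured 30 min after ONE-Glo reagent at room temperature, was the read-out. Beforehand, 2,000 cells per well were exposed for 16 hr at 37 °C to 5-fluorouridine together with compound or vehicle.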
* hit, by the source's call; [ ] = dose if it differs, or a comment. The call rests on the fitted dose curve; in most records, active means well fitted curve in the direction sought with a large enough effect; inconclusive means small, poorly fitted or top-dose-only effect, or another doubt; inactive means no such curve, though single readings can be large; an effect the other way counts as inactive or inconclusive. Potency means the concentration at half of the fitted maximal effect.

What do the screens show for `Cc1cc2c(ncn2Cc2ccccc2)c([N+](=O)[O-])c1C`?
ELG1 genotox: -4%; NPC1 prom act: -2%; Rab9 prom act: -4%; FLuc modulator: 0%; SMN2 splice enh: -63%; ELG1 DNA repair: 10%

What do the screens show for `O=C(Nc1ccc(Cc2ccncc2)cc1)c1ccc(S(=O)(=O)N2CCCC2)cc1`?
ELG1 genotox: -14%; NPC1 prom act: -24%; Rab9 prom act: -40%; FLuc modulator: 0%; SMN2 splice enh: -45%; ELG1 DNA repair: 2.9µM*

Results for CC(=O)c1cccc(N=Nc2c(C)[nH]c3ccccc23)c1 ?
ELG1 genotox: 6%; NPC1 prom act: 2%; Rab9 prom act: 4%; FLuc modulator: 24µM*; SMN2 splice enh: 4%; ELG1 DNA repair: 26%

What do the screens show for `COc1cccc(OC)c1C(=O)Nc1ccc2c(c1)CCCN2S(=O)(=O)c1ccc(C)cc1`?
ELG1 genotox: -5%; NPC1 prom act: -2%; Rab9 prom act: -2%; FLuc modulator: 1%; ELG1 DNA repair: 0%

Results for O=C(C1CCN(c2ncnc3c2nc2n3CCCCC2)CC1)N1CCN(c2cccc(Cl)c2)CC1 ?
ELG1 genotox: -15%; NPC1 prom act: -8%; Rab9 prom act: -9%; FLuc modulator: 2%; ELG1 DNA repair: 2.3µM*

How did COc1ccc(N2Cc3ccc(C(=O)N/N=C\c4ccc(O)cc4O)cc3C2)cc1 do in these assays?
ELG1 genotox: 11%; NPC1 prom act: inconclusive; Rab9 prom act: inconclusive; FLuc modulator: 15µM*; ELG1 DNA repair: inconclusive

What do the screens show for `COc1ccc(N(C(=O)CNC(=O)c2ccco2)C(C(=O)NC2CCCC2)c2ccco2)cc1` (centres undefined)?
ELG1 genotox: 2%; NPC1 prom act: 0%; Rab9 prom act: 0%; FLuc modulator: 0%; ELG1 DNA repair: -6%

How did O=C(O)c1ccccc1-c1ccccc1C(=O)Nc1cccc(O)c1 do in these assays?
ELG1 genotox: -1%; NPC1 prom act: 0%; Rab9 prom act: -2%; FLuc modulator: -14%; SMN2 splice enh: 7%; ELG1 DNA repair: 9%

What do the screens show for `COc1ccc(C2=NN(C(=O)CCC(=O)O)C(c3ccc(OC)cc3)C2)cc1` (centres undefined)?
ELG1 genotox: -1%; NPC1 prom act: -20%; Rab9 prom act: -4%; FLuc modulator: -6%; ELG1 DNA repair: 11%

How did COc1ccc(C(=O)Cc2ccc3c(c2)OCO3)c(O)c1 do in these assays?
ELG1 genotox: inconclusive; NPC1 prom act: 2.8µM*; Rab9 prom act: 4µM*; FLuc modulator: 2.7µM*; SMN2 splice enh: 5.6µM*; ELG1 DNA repair: inconclusive

Results for CC(OC(=O)c1ccc(O)cc1)C(=O)Nc1cc(C(F)(F)F)ccc1Cl (centres undefined) ?
ELG1 genotox: -9%; NPC1 prom act: -4%; Rab9 prom act: -1%; FLuc modulator: 2%; ELG1 DNA repair: inconclusive

Results for Cc1ccc(S(=O)(=O)N2CCC(C(=O)Nc3nnc(-c4ccco4)s3)CC2)cc1 ?
ELG1 genotox: -3%; NPC1 prom act: -1%; Rab9 prom act: 0%; FLuc modulator: 1%; SMN2 splice enh: 28%; ELG1 DNA repair: -14%

Results for O=C(O)c1cc(-c2cccs2)nc2cc3c(cc12)OCCO3 ?
ELG1 genotox: 10%; NPC1 prom act: 3%; Rab9 prom act: -1%; FLuc modulator: 9.5µM*; SMN2 splice enh: inconclusive; ELG1 DNA repair: inconclusive

How did CCCc1nnc(SCC(=O)Nc2ccc(Cl)cc2Cl)o1 do in these assays?
ELG1 genotox: -1%; NPC1 prom act: 5%; Rab9 prom act: 1%; FLuc modulator: -2%; ELG1 DNA repair: 25%

Results for O=c1[nH]nc(-c2ccc(F)cc2)cc1Cc1ccc(F)cc1 ?
ELG1 genotox: -1%; NPC1 prom act: 1%; Rab9 prom act: -3%; FLuc modulator: -3%; ELG1 DNA repair: -9%

Results for Nc1nonc1C(=O)N/N=C/c1ccc(-c2cccc(C(=O)O)c2)o1 ?
ELG1 genotox: 1%; NPC1 prom act: 0%; Rab9 prom act: 19%; FLuc modulator: 17µM*; SMN2 splice enh: 19%; ELG1 DNA repair: inconclusive

What do the screens show for `Cc1cc(NC(=O)c2coc(=O)c(Br)c2)ccc1C(C)C`?
ELG1 genotox: inconclusive; NPC1 prom act: 18%; Rab9 prom act: inconclusive; FLuc modulator: 5.4µM*; ELG1 DNA repair: inconclusive

Results for COc1cccc2oc3ccc(C#CC4(N)CCCCC4)cc3c(=O)c12 ?
ELG1 genotox: 18µM*; NPC1 prom act: inconclusive; Rab9 prom act: inconclusive; FLuc modulator: 6µM*; ELG1 DNA repair: inconclusive

How did CCCOc1cccc(C2c3c(oc4ccc(F)cc4c3=O)C(=O)N2c2nc(C)c(C(C)=O)s2)c1 (centres undefined) do in these assays?
FLuc modulator: 0%; SMN2 splice enh: -4%

How did CCOc1ccc(NC(=O)c2cnccn2)cc1 do in these assays?
ELG1 genotox: inconclusive; NPC1 prom act: 2µM*; Rab9 prom act: 1.3µM*; FLuc modulator: 5.4µM*; SMN2 splice enh: 2.5µM*; ELG1 DNA repair: inconclusive

What do the screens show for `COc1ccccc1-c1cnnc(N/N=C/c2ccc(-c3cccc(Br)c3)o2)n1`?
ELG1 genotox: -4%; NPC1 prom act: -6%; Rab9 prom act: 0%; FLuc modulator: -8%; SMN2 splice enh: -5%; ELG1 DNA repair: 8.2µM*

How did COc1ccc(CNC(=O)CCc2cn(C)c3ccccc23)cc1 do in these assays?
FLuc modulator: -13%

Results for COc1ccc(CCNC(=O)COc2ccc(S(=O)(=O)N3CCOCC3)cc2C)cc1 ?
ELG1 genotox: -28%; NPC1 prom act: -2%; Rab9 prom act: 4%; FLuc modulator: 0%; ELG1 DNA repair: inconclusive

Results for CC(=O)Oc1ccccc1-c1nc(/C=C/c2ccccc2)no1 ?
ELG1 genotox: 9.2µM*; NPC1 prom act: 2.8µM*; Rab9 prom act: inconclusive; FLuc modulator: 11µM*; ELG1 DNA repair: inconclusive

Results for Cn1c(N)c(S(=O)(=O)N2CCN(c3ccccc3Cl)CC2)c(=O)n(C)c1=O ?
ELG1 genotox: -1%; NPC1 prom act: 6%; Rab9 prom act: 14%; FLuc modulator: 4%; ELG1 DNA repair: -7%

What do the screens show for `Cc1ccc2nc(NC(=S)NC(=O)c3ccco3)sc2c1`?
ELG1 genotox: inconclusive; NPC1 prom act: 1.4µM*; Rab9 prom act: 3.5µM*; FLuc modulator: 0.48µM*; SMN2 splice enh: 11µM*; ELG1 DNA repair: inconclusive

Results for Nc1ncnc2c1ncn2[C@H]1O[C@@H](CO)[C@@H](O)[C@H]1N ?
SMN2 splice enh: -8%[9.22 µM]

Bioassay records from PubChem.
